In PubChem BioAssay (EPA / NIEHS) one finds outcome and AC50 data, which are given here for 40 molecules.

Active and inactive are the calls of the source. How the source made its calls: active means hit-call score of the fitted dose curve at least 0.9, where 1 is the maximum; inactive means score below 0.9.

A short description of this test: BSK_BE3C_SRB: Viability Assessment in the BioMAP Diversity Plus: BE3C Assay (AID 2283028).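 On AC50: fitted both ways so AC50 may mark signal gain or loss versus DMSO.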 The following applies: primary human bronchial epithelial cells. The procedure:
BSK_BE3C is a cell-based, multiplexed-readout assay that uses bronchial epithelial cell, a human lung primary cell, with measurements taken at 24 hours after chemical dosing in a 96-well plate.BSK_BE3C_SRB is an assay component measured in the BSK_BE3C assay. It measures 0.1% sulforhodamine related to cell death using Sulforhodamine staining technology.Data from the assay component BSK_BE3C_SRB was analyzed into 1 assay endpoint. This assay endpoint, BSK_BE3C_SRB, was analyzed with bidirectional fitting relative to DMSO as the negative control and baseline of activity. Using a type of viability reporter, gain or loss-of-signal activity can be used to understand changes in the signaling. Furthermore, this assay endpoint can be referred to as a primary readout, because this assay has produced multiple assay endpoints where this one serves a signaling function. To generalize the intended target to other relatable targets, this assay endpoint is annotated to the cell morphology intended target family, where the subfamily is cell conformation.
The levels of cell surface (or secreted, indicated by the prefix "s") biomarker endpoints were measured by ELISA. Overt cytotoxicity to cells in confluent adherent cultures (all systems other than the BT system) was assessed by measuring total protein levels using sulforhodamine B (SRB) staining in parallel cultures at the time of biomarker measurements, indicated as SRB endpoints. For proliferation assays for adherent cell types, individual cell types are cultured at sub-confluence and relative cell numbers quantified by SRB staining at time points optimized for each system (48 h: 3C and CASM3C systems; 72 h: BT and HDF3CGF systems; 96 h: SAg system). SRB was performed by staining cells with 0.1% SRB after fixation with 10% TCA and reading wells at 560 nm.Viability and proliferation of PBMC (T cells) was quantified by Alamar Blue reduction for the SAg and BT systems. For PBMC viability (referred to as PBMC Cytotoxicity within the assay endpoint names), cells were plated (75,000/well in a 96-well plate) and then chemical samples added for 1 h before addition of activators, SEB and TSST-1 (20 ng/mL final concentration each). Cells were incubated for 90 h. Then, Alamar Blue (20 uL/well) (Invitrogen, Cat DAL1100) was added for 6 h, and the plates were read with a fluorescence microplate reader at 546/580 nm (excitation/emission). For PBMC proliferation, cells were plated and activated as above but incubated for only 16 h prior to addition of Alamar Blue. Plates were read after 6 h.
As for `CCc1cccc(CC)c1N(COC)C(=O)CCl`, the result was inactive.

Consider `CCCCN(CC)c1c([N+](=O)[O-])cc(C(F)(F)F)cc1[N+](=O)[O-]`, for which the result was inactive.

For orientation: AC50 means the concentration at which the activity in the assay is half-maximal. Consider `CCCOCC(=Nc1ccc(Cl)cc1C(F)(F)F)n1ccnc1`, for which the concentration at half-maximal activity (AC50) is 20 µM (active).

For `FC(F)C(F)(F)OCC(Cn1cncn1)c1ccc(Cl)cc1Cl` (stereo not given), the outcome was inactive.

Turning to `CNC(=O)ON=C(SC)C(=O)N(C)C`, the result was inactive.

Consider `CCCSP(=O)(OCC)SCCC`, for which the result was inactive.

Regarding `CSc1nnc(C(C)(C)C)c(=O)n1N`, the outcome was inactive.

Regarding `CN(C)NC(=O)CCC(=O)O`, the outcome was inactive.

As to `CSc1nc(NC(C)C)nc(NC(C)C)n1`, the outcome was inactive.

For the molecule `CC(Oc1cccc(Cl)c1)C(=O)O` (stereo not given), the outcome was inactive.

`CN(C)[C@@H]1C(=O)C(C(N)=O)=C(O)[C@@]2(O)C(=O)C3=C(O)c4c(O)cccc4[C@@](C)(O)[C@H]3[C@H](O)[C@@H]12`: the result was inactive.

In the case of `CCOP(=O)(NC(C)C)Oc1ccc(SC)c(C)c1` (stereo not given), the outcome was inactive.

As to `CC1(C(=O)Nc2ccc(O)c(Cl)c2Cl)CCCCC1`, the AC50 was 17.8 µM (active).

Turning to `C=C(C)[C@H]1Cc2c(ccc3c2O[C@@H]2COc4cc(OC)c(OC)cc4[C@@H]2C3=O)O1`, the outcome was inactive.

Consider `CC(=NC#N)N(C)Cc1ccc(Cl)nc1`, for which the result was inactive.

For the molecule `CCOP(=S)(OCC)SCCSCC`, the result was inactive.

With `C[N+]1(C)CCCCC1`, the outcome was inactive.

With `COc1ccc(C(=CC(=O)N2CCOCC2)c2ccc(Cl)cc2)cc1OC`, the outcome was inactive.

Take `CCCCOC(=O)[C@@H](C)Oc1ccc(Oc2ccc(C#N)cc2F)cc1`: the outcome was inactive.

In the case of `CC(COc1ccc(Oc2ccccc2)cc1)Oc1ccccn1` (stereo not given), the outcome was inactive.

Consider `CCCCSP(=O)(SCCCC)SCCCC`, for which the AC50 is 14.7 µM (active).

As to `CCOP(=S)(OCC)OC(Cl)C(Cl)(Cl)Cl` (stereo not given), the outcome was inactive.

Turning to `N#CSCSC#N`, the outcome was inactive.

For `CCOP(=S)(OCC)Oc1cc(C)nc(C(C)C)n1`, the result was inactive.

For `COP(=O)(OC)SCn1c(=O)oc2cc(Cl)cnc21`, the result was inactive.

`CCOP(=S)(OCC)Oc1ccc2c(C)c(Cl)c(=O)oc2c1`: the concentration at half-maximal activity (AC50) was 20 µM (active).

Take `CCOP(=O)(SC(C)CC)N1CCSC1=O` (stereo not given): the outcome was inactive.

For the molecule `CCNc1nc(Cl)nc(NC(C)(C)C#N)n1`, the outcome was inactive.

As for `O=C(O)c1cc(Oc2ccc(C(F)(F)F)cc2Cl)ccc1[N+](=O)[O-]`, the outcome was inactive.

Regarding `CN(C)C(=O)Nc1cccc(C(F)(F)F)c1`, the result was inactive.

For the molecule `CCOP(=O)(OCC)Oc1cc(C)nc(C(C)C)n1`, the outcome was inactive.

Consider `CON=C(C(=O)OC)c1ccccc1CON=C(C)c1cccc(C(F)(F)F)c1`, for which the outcome was inactive.

Take `Nc1nc(N)nc(NC2CC2)n1`: the result was inactive.

As for `CCc1cccc(C)c1N(C(=O)CCl)C(C)COC` (stereo not given), the result was inactive.

Take `C#CC(C)(C)NC(=O)c1cc(Cl)cc(Cl)c1`: the outcome was inactive.

For `COP(=O)(OC)C(O)C(Cl)(Cl)Cl` (stereo not given), the result was inactive.

For `C[Si](Cn1cncn1)(c1ccc(F)cc1)c1ccc(F)cc1`, the result was inactive.

`Cc1ccn2nc(S(=O)(=O)Nc3c(F)cccc3F)nc2n1`: the outcome was inactive.

Take `O=c1ccc(=O)[nH][nH]1`: the result was inactive.

In the case of `CC1=NNC(=O)N(/N=C/c2cccnc2)C1`, the result was inactive.
